PfHsp90 yeast 2: reduces growth (ATP signal) of yeast expressing P. falciparum Hsp90; AID 504621; inhibition, % at 9.4 µM; hit rate 0.32% among 310,000; S. cerevisiae expressing PfHsp90, BacTiter-Glo ATP, 48 h; yeast lacking PDR1 and PDR3 efflux regulators;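 active = every replicate shows inhibition above about 80%, whatever the replicate mean, limit read from the data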
tim23-1 inh: tim23-1 yeast growth inhibition. S. cerevisiae tim23-1 growth, BacTiter-Glo luminescence, 24 h. inhibition, % at 20 µM. hit rate 1.3% among 330,000. AID 463212;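 active = growth inhibition of the mutant yeast at or above 50%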;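 also: temperature-sensitive mutant grown at 25 °C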
tim10-1 inh: inhibits growth of tim10-1 mutant yeast; AID 463190; S. cerevisiae tim10-1 ts strain growth, BacTiter-Glo, 24 h; hit rate 2.2% among 330,000; inhibition, % at 20 µM;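 active = inhibition of at least 40%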;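 also: mutant grown at 25 °C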
B2AR ag: human beta-2 adrenergic receptor agonism by FAP. P07550. Am2.2-beta2AR cells, FAP receptor internalization, flow cytometry. response, % (test concentration not listed). hit rate 0.43% among 340,000. AID 504454;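 active = response above a set limit, near 3 SD of response in nonfluorescent compounds, cut at about 42% in these data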
Target sequence (P07550 whole entry, looked up): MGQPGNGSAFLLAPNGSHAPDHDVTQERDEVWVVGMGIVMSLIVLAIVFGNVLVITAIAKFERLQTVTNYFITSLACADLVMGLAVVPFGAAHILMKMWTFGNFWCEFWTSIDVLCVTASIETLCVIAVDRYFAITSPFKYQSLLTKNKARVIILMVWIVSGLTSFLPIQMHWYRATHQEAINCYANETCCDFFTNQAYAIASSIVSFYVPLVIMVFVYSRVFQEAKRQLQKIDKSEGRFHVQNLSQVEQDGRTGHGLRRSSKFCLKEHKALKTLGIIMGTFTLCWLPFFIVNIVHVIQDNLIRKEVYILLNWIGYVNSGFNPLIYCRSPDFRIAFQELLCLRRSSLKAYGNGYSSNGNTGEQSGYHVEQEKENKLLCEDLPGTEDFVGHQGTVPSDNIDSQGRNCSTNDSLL
TIM10 inh: inhibits growth of TIM10 yeast strain; S. cerevisiae TIM10 strain growth, BacTiter-Glo luminescence, 24 h; inhibition, % at 10 µM; hit rate 1.4% among 330,000; AID 463195;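 active = inhibition of 40% or more at the single tested concentration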;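 also: wild-type TIM10 isogenic control strain grown at permissive 25 °C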
tim23-1 conf: tim23-1 yeast growth inhibition, confirmed | shares compounds with tim23-1 inh | inhibition, % at 20 µM | hit rate 83% among 4,400 | S. cerevisiae tim23-1 growth, BacTiter-Glo luminescence, 24 h;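 active = inhibition above about 39% in either of two replicate wells at 20 µM, limit read from the data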;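 also: temperature-sensitive tim23-1 mutant grown at 25 °C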
Of the large screens only hits and unclear results are named; the others gave an inactive call (follow-up assays come after a bar, where shown). An excerpt weighted towards active compounds, which were near 3.8% of everything screened.

O=C(CSc1nnnn1Cc1ccccc1)c1ccc(F)cc1	tim23-1 inh 54 | tim23-1 conf 52
O=c1oc(-c2ccccc2F)nc2c1cnn2-c1ccccc1	tim23-1 inh 56 | tim23-1 conf 54
Cc1ccc(S(=O)(=O)N2C(=O)[C@@H]3Cc4ccccc4CN3C2=O)cc1	tim23-1 inh 51 | tim23-1 conf 41
Cc1nn(C)c(C(=O)N/N=C/c2cccc(Oc3ccccc3)c2)c1Br	tim23-1 inh 52 (no result: PfHsp90 yeast 2) | tim23-1 conf 40
Fc1ccc(-c2n[nH]c(=S)n2Cc2ccccc2)cc1	tim23-1 inh 56 | tim23-1 conf inactive
COc1ccc(/C=N/NC(=O)c2cccs2)c2ccccc12	tim23-1 inh 56 | tim23-1 conf 51
Cc1cn(CC(=O)NCC(c2ccccc2)c2ccccc2)c(=O)[nH]c1=O	none (no result: tim23-1 inh, tim10-1 inh, TIM10 inh)
Nn1c(COc2ccccc2F)nnc1SCC(=O)NC1CCCCC1	none (no result: PfHsp90 yeast 2)
Cc1ccc2c(c1)C(=C(C#N)C#N)CCN2	none (no result: tim23-1 inh, tim10-1 inh, TIM10 inh)
CC(C)(C)NC(=O)C12CCC(C)(c3nc4ccccc4nc31)C2(C)C (centres undefined)	tim23-1 inh 53 (no result: PfHsp90 yeast 2) | tim23-1 conf inactive
CC(C)NC(=S)N/N=C/c1c[nH]c2ccccc12	tim23-1 inh 55.9 | tim23-1 conf 39.5
CN(C)c1ccc(C(CNC(=O)c2cccs2)N(C)C)cc1 (centres undefined)	none
O=C(CCN1CCOCC1)N1CCCC(Nc2cccc(F)c2)C1 (centres undefined)	none
C[C@@]12C(=O)Nc3ccc(Br)cc3C(=O)N1[C@H]1c3ccccc3OC[C@@H]1[C@@H]2c1ccccc1	PfHsp90 yeast 2 105, tim23-1 inh 61 | tim23-1 conf 57
CCOC(=O)C1CCN(C(=O)C2CC(=O)N(c3ccc4c(c3)OCCO4)C2)CC1 (centres undefined)	none
O=C(N/N=C/C(Cl)=C/c1ccccc1)c1ccco1	tim23-1 inh 64 | tim23-1 conf inactive
Cc1ccc(-c2nnc(-c3ccccc3)c(-c3ccccc3)n2)cc1	none
Cc1c(C(=O)N2CCOCC2)oc2ccc(S(=O)(=O)N3CCCC3)cc12	none
Cc1ccc(/C=N/NC(=O)c2nnn(-c3nonc3N)c2-c2ccc3c(c2)OCO3)s1	none
CCCCS/C(N)=N/N=C/c1ccccc1O	tim23-1 inh 58 | tim23-1 conf 66
CC(=O)Nc1ccc(Oc2nc(-c3cccnc3)nc3sc4c(c23)CCCC4)cc1	none
Cc1ccc(S(=O)(=O)NN=C2C3CC4CC(C3)CC2C4)cc1	none
O=C(/C=C/c1cn(CC(O)CN2CCCCC2)c2ccccc12)c1ccccc1 (centres undefined)	none (no result: tim23-1 inh, tim10-1 inh, TIM10 inh)
O=C1NN=C(c2ccc(Cl)cc2)CC1c1cccc(Br)c1 (centres undefined)	tim23-1 inh 53 | tim23-1 conf 59
O=C(Nc1ccccc1C(=O)Nc1ccc(Br)cn1)c1ccccc1Cl	tim23-1 inh 52 | tim23-1 conf 54
Brc1ccc(-n2cnc(-c3ccccc3)c2)cc1	tim23-1 inh 55 | tim23-1 conf 51
Cc1ccc(S(=O)(=O)N2CCN(C(=O)C3CCN(c4ncnc5sc(C)c(C)c45)CC3)CC2)c(C)c1	none (no result: tim23-1 inh, tim10-1 inh, TIM10 inh)
O=C(NCCSc1ccccc1)c1ccc(Br)cc1	none
CCOC(=O)/C=C1/SCC(=O)N1CCOc1cccc(Br)c1	none (no result: tim23-1 inh, tim10-1 inh, TIM10 inh)
CCNS(=O)(=O)c1ccc(CCC(=O)N2CCN(C(=O)OCC)CC2)cc1	none
O=C(/C=C/c1ccccc1)Oc1cccc2cccnc12	tim23-1 inh 53.5 | tim23-1 conf 43.3
COCCOC(=O)/C(=C\c1cc(C(C)(C)C)c(O)c(C(C)(C)C)c1)C(C)=O	tim23-1 inh 59 | tim23-1 conf 58
CCCNC(=O)C(=O)NCCC1=CCCCC1	none (no result: PfHsp90 yeast 2)
C=CCn1c(-c2cc(-c3ccc(C)cc3)nc3ccccc23)n[nH]c1=S	tim23-1 inh 60 | tim23-1 conf 53
COc1ccc(C(=O)N/N=C/c2c[nH]c3ccccc23)cc1	none
COc1ccc(CN2C(=O)c3ccc(C(=O)O)cc3C2=O)cc1	none
N=c1n(CCO)c2ccccc2n1CCOc1ccccc1	tim23-1 inh 65 | tim23-1 conf inactive
N=c1c(C(=O)NC2CCCCC2)cc2c(=O)n3ccccc3nc2n1Cc1ccc(F)cc1	none
COc1cc(C2Nc3cccc4cccc(c34)N2)ccc1O	none
COCCN(C(=O)c1ccc(N2C(=O)c3ccccc3C2=O)cc1)c1c(N)n(CC(C)C)c(=O)[nH]c1=O	tim23-1 inh 60 | tim23-1 conf 51
C=CCn1cccc(C(=O)Nc2ccc(OC)cc2)c1=O	tim23-1 inh 95 | tim23-1 conf inactive
COc1ccccc1CNC(=O)CCNS(=O)(=O)c1ccc2[nH]c(=O)oc2c1	none
COc1ccc(C2CC(=O)Oc3cc(C)c(Cl)c(C)c32)cc1 (centres undefined)	tim23-1 inh 51 | tim23-1 conf inactive
COc1ccc(N(C(=O)CNC(=O)c2ccco2)C(C(=O)NCC2CCCO2)c2ccccc2)cc1 (centres undefined)	none
CCCCC(=O)NC(c1ccc(N(CC)CC)cc1)c1ccc2cccnc2c1O (centres undefined)	none
CC(C)CCC(=O)N1CCOC1=O	none
CCn1cc(C(=O)NN)c(=O)c2cc(F)c(N3CCCCC3)cc21	tim23-1 inh 51 | tim23-1 conf inactive
Cc1cccc(Nc2nc(-c3cccs3)cs2)n1	none
N#Cc1c(-c2ccco2)cc(C2CC2)nc1N	none
O=C1C=C(c2ccc(O)cc2)C[C@@H](c2ccc(Cl)cc2)C1	tim23-1 inh 53 | tim23-1 conf inactive
O=C(COC(=O)Cc1c[nH]c2ccccc12)Nc1c(Cl)cccc1C(F)(F)F	none
Cc1cc(C(=O)Nc2ccc(Br)cn2)sc1C	tim23-1 inh 64 | tim23-1 conf 68
COc1ccc(CCC2(C)NC(=O)N(C(C)C(=O)N3c4ccccc4CC3C)C2=O)cc1 (centres undefined)	none
CNc1ccccc1C(C)(C)c1cc(-c2cccc(Br)c2)no1	none
N#Cc1ccc(NC(=S)NC(=O)C2CCCCC2)cc1	tim23-1 inh 51 | tim23-1 conf 49
CCCC(=O)NC(c1ccc(Cl)cc1)c1ccc2cccnc2c1O (centres undefined)	PfHsp90 yeast 2 115.3, tim23-1 inh 60.0 | tim23-1 conf 59.5
Cc1cc(N2CCOCC2)n2nc(C)c(-c3ccccc3)c2n1	none
N#Cc1ccc(CN2CCN(C(=O)c3ccc(S(=O)(=O)N4CCCCCC4)cc3)CC2)cc1	none
COc1ccc(C2CC(=O)Oc3cc(OC)ccc32)cc1 (centres undefined)	tim23-1 inh 50 | tim23-1 conf inactive
O=C(/C=C/c1c[nH]c2ccccc12)c1cccc2ccccc12	tim23-1 inh 54 | tim23-1 conf 62
CC(O)(CC(=O)CC(=O)c1ccccc1)c1ccccc1 (centres undefined)	none (no result: PfHsp90 yeast 2, tim23-1 inh, tim10-1 inh, TIM10 inh)
O=C(c1ccccc1)C(Nc1cccc([N+](=O)[O-])c1)c1ccccc1 (centres undefined)	none (no result: PfHsp90 yeast 2, tim23-1 inh, tim10-1 inh, TIM10 inh)
COc1ccc(-c2csc3nc(C(C)C)oc(=O)c23)cc1OC	none
Oc1ccc(Cl)cc1CNCc1ccc(F)c(F)c1	tim23-1 inh 53 | tim23-1 conf inactive
O=C(c1cc(COc2ccc(F)cc2Cl)on1)N1CCN(C2CCCC2)CC1	none
COc1ccccc1C(=O)Nc1nc2ccccc2s1	tim23-1 inh 58 | tim23-1 conf 48
